“And” between values parts separate entries of the source, which are not always exact repeats. Equal values may be shown once. Records with an inconclusive call do not appear. The source made the active and inactive calls. Unless noted, calls follow the shape of the dose curve; as a rule, active = well fitted curve in the direction sought with a large enough effect; inconclusive = small, poorly fitted or top-dose-only effect, or another doubt; inactive = no such curve, though single readings can be large; an effect the other way counts as inactive or inconclusive.
Experiments:
[1] = biological target: Cytochrome P450 1A2 (Homo sapiens) (UniProt P05177); assay: p450-cyp1a2 (AID 410; calls by dose curve;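 also: -100% = full effect of reference inhibitor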)
Cytochrome P450 1A2 (Homo sapiens), sequence (P05177 whole entry, looked up): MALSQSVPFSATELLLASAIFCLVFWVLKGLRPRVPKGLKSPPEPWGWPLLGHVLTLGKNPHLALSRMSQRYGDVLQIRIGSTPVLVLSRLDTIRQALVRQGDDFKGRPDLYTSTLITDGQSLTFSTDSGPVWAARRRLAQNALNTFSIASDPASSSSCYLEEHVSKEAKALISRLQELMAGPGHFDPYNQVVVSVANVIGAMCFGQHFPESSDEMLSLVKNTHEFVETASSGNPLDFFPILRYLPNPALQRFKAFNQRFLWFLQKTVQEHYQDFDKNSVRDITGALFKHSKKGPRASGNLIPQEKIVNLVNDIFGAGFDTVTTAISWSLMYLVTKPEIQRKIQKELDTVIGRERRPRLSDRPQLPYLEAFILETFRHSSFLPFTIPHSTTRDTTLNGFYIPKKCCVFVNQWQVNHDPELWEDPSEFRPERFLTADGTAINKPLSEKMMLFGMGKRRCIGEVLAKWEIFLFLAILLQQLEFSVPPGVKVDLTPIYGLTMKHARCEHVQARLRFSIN
How it was run: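 Read-out is luminescence from luciferin produced by CYP1A2 demethylation of Luciferin-ME (100uM, at Km). Detection reagent stopped the 60 min NADPH-dependent reaction; signals were normalized to 57 uM furafylline.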

[2] = biological target: Glucocorticoid receptor (Homo sapiens) (UniProt P04150); assay: GR-GFP Redistribution (AID 450;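 active = compounds whose dose series gives a full or clear partial fitted curve of increased nuclear translocation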; also: potency is read from the fitted curve at half-maximal effect); conditions: U2OS GR-GFP nuclear translocation, laser cytometry, 2 h
Glucocorticoid receptor (Homo sapiens), sequence (P04150 whole entry, looked up, the tested form may be a part): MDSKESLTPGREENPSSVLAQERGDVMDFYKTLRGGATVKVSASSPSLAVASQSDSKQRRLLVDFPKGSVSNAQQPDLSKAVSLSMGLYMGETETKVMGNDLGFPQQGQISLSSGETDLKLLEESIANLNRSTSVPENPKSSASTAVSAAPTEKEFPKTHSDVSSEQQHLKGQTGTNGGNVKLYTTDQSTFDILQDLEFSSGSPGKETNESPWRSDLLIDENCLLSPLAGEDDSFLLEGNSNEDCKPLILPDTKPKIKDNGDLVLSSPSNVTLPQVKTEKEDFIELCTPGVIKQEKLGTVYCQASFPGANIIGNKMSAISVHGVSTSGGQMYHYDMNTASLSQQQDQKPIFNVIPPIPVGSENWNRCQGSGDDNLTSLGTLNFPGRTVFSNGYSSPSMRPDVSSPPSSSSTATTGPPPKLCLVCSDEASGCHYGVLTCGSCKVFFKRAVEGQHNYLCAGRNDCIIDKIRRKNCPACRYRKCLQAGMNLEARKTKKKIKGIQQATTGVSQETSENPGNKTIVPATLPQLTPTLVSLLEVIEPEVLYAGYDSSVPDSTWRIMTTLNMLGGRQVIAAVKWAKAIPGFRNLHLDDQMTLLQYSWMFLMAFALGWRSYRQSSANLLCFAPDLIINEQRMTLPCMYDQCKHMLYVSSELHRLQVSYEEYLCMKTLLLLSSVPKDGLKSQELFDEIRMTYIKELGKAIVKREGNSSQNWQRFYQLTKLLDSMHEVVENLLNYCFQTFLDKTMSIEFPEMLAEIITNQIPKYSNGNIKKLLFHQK

[3] = biological target: Glucocorticoid receptor (Homo sapiens) (UniProt P04150); assay: GR-EFC Redistribution (AID 451; calls by dose curve; also: potency is read from the fitted curve at half-maximal effect); conditions: CHO-K1 GR-EFC translocation, beta-gal luminescence, 2 h
How it was run: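 CHO-K1 cells stably expressing nuclear-localized β-gal enzyme acceptor and GR fused C-terminally to the enzyme donor fragment; ligand-driven nuclear translocation restores β-gal by complementation. Compounds titrated up to 46 uM final, 2 h at 37 °C; luminescence read.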

[4] = biological target: Mitogen-activated protein kinase 10 (Mus musculus) (UniProt Q61831); assay: JNK3 AlphaScreen Assay (AID 530; active = well fitted curve in either direction with a large enough effect, not every such curve was filed as active;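 also: kinase came from lysate of stimulated human HepG2 cells; signal reports phosphorylation of biotinylated GST-cJun 1-79 at Ser73 with 10 µM ATP; % is scaled to controls: 0 for no effect and ±100 for the full control effect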)
How it was run: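 Biotinylated GST-cJun(1-79) served as substrate for JNK3 in HepG2 lysates stimulated with IL-1beta and TNF-alpha. ATP was 10 uM final, pH 7.6. Ser73 phosphorylation was quantified by AlphaScreen (680 nm excitation).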

[5] = biological target: 3',5'-cyclic-AMP phosphodiesterase 4B (Homo sapiens) (UniProt Q07343); assay: qHTS Assay for Inhibitors of PDE-IV (AID 607; active = well fitted activation curve with a large enough effect in the main read-out, with a control signal flat, not every such curve was filed as active; also: % of control where 0% means no effect)
3',5'-cyclic-AMP phosphodiesterase 4B (Homo sapiens), sequence (Q07343 whole entry, looked up): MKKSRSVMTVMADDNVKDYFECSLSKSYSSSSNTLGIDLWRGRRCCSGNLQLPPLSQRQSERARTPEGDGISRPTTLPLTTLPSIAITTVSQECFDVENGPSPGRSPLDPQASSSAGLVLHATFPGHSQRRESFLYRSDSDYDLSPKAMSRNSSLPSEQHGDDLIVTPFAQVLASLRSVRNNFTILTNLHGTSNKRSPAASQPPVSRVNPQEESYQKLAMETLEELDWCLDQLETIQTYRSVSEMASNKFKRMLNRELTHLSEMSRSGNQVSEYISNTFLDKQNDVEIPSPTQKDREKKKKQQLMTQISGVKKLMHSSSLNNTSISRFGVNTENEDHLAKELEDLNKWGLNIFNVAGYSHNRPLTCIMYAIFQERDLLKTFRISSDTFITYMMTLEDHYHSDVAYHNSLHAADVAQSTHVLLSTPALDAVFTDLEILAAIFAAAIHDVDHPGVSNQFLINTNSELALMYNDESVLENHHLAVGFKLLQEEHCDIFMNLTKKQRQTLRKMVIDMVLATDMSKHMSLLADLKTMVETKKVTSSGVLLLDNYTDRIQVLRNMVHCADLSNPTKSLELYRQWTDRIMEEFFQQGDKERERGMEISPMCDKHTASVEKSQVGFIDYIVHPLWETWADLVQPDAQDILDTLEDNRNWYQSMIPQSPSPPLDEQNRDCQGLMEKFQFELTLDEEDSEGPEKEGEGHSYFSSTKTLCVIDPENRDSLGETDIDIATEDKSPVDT
How it was run: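 The readout is membrane depolarisation from a cAMP-sensing CNG channel, detected with a potential dye at ex 535/em 590. Cells were HEK293-derived (endogenous PDE-IV) at 1000 cells/well, titrated up to 22.9 uM final.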

[6] = biological target: Guanine nucleotide-binding protein G(i) subunit alpha-1 (Homo sapiens) (UniProt P63096); assay: qHTS Assay for Inhibitors of RGS12 GoLoco Motif Activity (Green Fluorophore) (AID 879);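 also: 0% = labeled peptide with Gαi1 and full inhibition = labeled peptide alone without protein; negative values mean loss of peptide binding seen as reduced polarization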
How it was run: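 A drop in FITC polarization marked displacement of the FITC-tagged RGS12 GoLoco peptide (10 nM) from Gαi1 (50 nM). Compounds were incubated 10 min at room temperature in Tris pH 7.5 buffer containing 150 mM NaCl, 0.1 mM GDP and 0.05% NP40; unlabeled peptide titration served as control.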

[7] = biological target: Cytochrome P450 3A4 (Homo sapiens) (UniProt P08684); assay: qHTS Assay for Inhibitors and Substrates of Cytochrome P450 3A4 (AID 884); also: % is scaled to controls: 0 for no effect and ±100 for the full control effect; nearly all actives have a fitted effect of over 50% in size
How it was run: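 Luminescent readout of luciferin produced by CYP3A4 (20 nM) dealkylation of Luciferin-PPXE, 25 uM (its KM). NADPH-driven reaction ran 60 min at RT after 10 min compound preincubation; data scaled to 57 uM ketoconazole as 100% inhibition.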

[8] = biological target: Cytochrome P450 2C19 (Homo sapiens) (UniProt P33261); assay: qHTS Assay for Inhibitors and Substrates of Cytochrome P450 2C19 (AID 899); also: % is scaled to controls: 0 for no effect and ±100 for the full control effect; nearly all actives have a fitted effect of over 60% in size
Cytochrome P450 2C19 (Homo sapiens), sequence (P33261 whole entry, looked up): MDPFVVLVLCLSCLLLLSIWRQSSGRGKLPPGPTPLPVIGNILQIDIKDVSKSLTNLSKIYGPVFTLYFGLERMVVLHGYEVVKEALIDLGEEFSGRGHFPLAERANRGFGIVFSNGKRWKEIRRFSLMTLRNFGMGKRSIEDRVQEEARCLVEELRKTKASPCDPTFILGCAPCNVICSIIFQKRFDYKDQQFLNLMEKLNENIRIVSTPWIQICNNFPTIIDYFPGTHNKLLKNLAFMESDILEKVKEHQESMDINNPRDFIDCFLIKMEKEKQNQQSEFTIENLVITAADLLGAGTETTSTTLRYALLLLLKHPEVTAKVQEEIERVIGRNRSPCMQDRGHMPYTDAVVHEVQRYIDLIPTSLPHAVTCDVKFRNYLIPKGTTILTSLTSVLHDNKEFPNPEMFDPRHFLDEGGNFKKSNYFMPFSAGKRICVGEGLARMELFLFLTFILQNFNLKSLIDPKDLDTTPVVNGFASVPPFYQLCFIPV
How it was run: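 NADPH-dependent conversion of Luciferin-H EGE (10uM, at KM) by 5nM enzyme in 50mM KPO4, 60 min at 37C following 10 min compound preincubation. Stopped with luciferin detection buffer; luminescence read after 20 min.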

[9] = qHTS Assay for Identification of Small Molecule Agonists for Thrombopoietin (TPO) Signaling Pathway (AID 917); also: % is scaled to controls: 0 for no effect and ±100 for the full control effect
How it was run: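 Cell-based luciferase reporter screen. Mouse Ba/F3 line stably expressing human TPO receptor; IL-3 removed overnight before plating. Co-treatment with compound and EC50 TPO (26 pM), 24 hrs at 37 C, then luminescence.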

[10] = biological target: Muscarinic acetylcholine receptor M1 (Rattus norvegicus) (UniProt P08482); assay: qHTS Assay for Antagonists of Acetylcholine Muscarinic M1 Receptor: Kinetic Measurement of Intracellular Calcium Response (AID 943);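 also: Fluo-4 calcium signal as peak divided by basal fluorescence over 4 min; nearly all actives have a fitted effect of over 75% in size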
Muscarinic acetylcholine receptor M1 (Rattus norvegicus), sequence (P08482 whole entry, looked up): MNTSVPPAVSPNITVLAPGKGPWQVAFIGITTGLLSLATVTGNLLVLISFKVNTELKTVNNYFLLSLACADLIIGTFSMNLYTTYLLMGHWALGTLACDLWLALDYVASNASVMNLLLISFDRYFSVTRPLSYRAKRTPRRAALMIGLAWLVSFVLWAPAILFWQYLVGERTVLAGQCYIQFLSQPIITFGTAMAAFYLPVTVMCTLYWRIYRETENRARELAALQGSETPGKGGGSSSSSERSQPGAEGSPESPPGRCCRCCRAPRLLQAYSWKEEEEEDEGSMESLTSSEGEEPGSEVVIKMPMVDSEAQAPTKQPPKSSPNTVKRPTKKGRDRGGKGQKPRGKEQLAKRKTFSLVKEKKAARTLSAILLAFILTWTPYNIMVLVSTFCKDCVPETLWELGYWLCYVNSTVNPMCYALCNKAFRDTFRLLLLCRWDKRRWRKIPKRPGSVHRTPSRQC
How it was run: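 Quantitative HTS in CHO-M1 (rat receptor) cells: 10 min compound exposure ahead of 100 nM carbachol, Fluo-4 fluorescence followed 4 min, value expressed as peak-to-basal ratio.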

[11] = biological target: Muscarinic acetylcholine receptor M1 (Rattus norvegicus) (UniProt P08482); assay: qHTS Assay for Antagonists of Acetylcholine Muscarinic M1 Receptor: Measurement of IP-One Response (AID 944); also: nearly all actives have a fitted effect of over 75% in size
How it was run: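 Antagonism was measured as loss of carbachol-driven (EC80) IP1 accumulation in CHO cells carrying rat M1, using a homogeneous IP-One TR-FRET kit read at 620 and 665 nm.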

[12] = biological target: Pyruvate kinase (Leishmania mexicana) (UniProt Q27686); assay: qHTS Validation Assay for Inhibitors of Leishmania Mexicana Pyruvate Kinase (AID 945);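 also: 0% = DMSO only neutral control wells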
Pyruvate kinase (Leishmania mexicana), sequence (Q27686 2-499 E452W): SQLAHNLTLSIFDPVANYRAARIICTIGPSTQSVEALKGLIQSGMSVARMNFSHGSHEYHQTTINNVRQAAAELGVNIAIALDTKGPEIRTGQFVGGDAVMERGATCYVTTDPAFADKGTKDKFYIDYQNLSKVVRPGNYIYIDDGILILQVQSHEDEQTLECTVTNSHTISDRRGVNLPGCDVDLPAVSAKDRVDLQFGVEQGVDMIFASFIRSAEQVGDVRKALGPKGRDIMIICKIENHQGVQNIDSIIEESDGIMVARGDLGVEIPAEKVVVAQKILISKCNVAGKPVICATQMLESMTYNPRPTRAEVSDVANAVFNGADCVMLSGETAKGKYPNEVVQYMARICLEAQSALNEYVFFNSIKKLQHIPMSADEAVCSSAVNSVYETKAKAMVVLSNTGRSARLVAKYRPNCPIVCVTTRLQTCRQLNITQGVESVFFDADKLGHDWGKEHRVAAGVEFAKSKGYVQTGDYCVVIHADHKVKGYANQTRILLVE
How it was run: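 LmPYK E451W 0.2 nM; 0.5 mM PEP, 0.1 mM ADP, 7 mM MgCl2, 50 mM KCl, imidazole pH 7.2, 0.01% Tween 20, 0.05% BSA; 1 h RT; PKLight luminescence; DMSO-normalized.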

[13] = biological target: Pyruvate kinase PKM (Homo sapiens) (UniProt P14618); assay: qHTS Assay for Activators of Human Muscle Pyruvate Kinase (AID 954; active = well fitted curve in the direction sought with a large enough effect, not every such curve was filed as active;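 also: 0% = uninhibited enzyme and -100% = no enzyme or full thiadiazolimine inhibition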)
How it was run: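 PKM2, human, >95% pure, 0.1 nM; PEP 0.5 mM (Km), ADP 0.1 mM; 50 mM imidazole pH 7.2, 50 mM KCl, 0.01% Tween 20, 0.05% BSA; 1 h RT; luciferase luminescence readout.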

[14] = biological target: Alpha-galactosidase (Coffea arabica) (UniProt Q42656); assay: Counterscreen for Glucocerebrosidase Inhibitors: qHTS Assay for Coffee Bean alpha-Galactosidase at pH 4.5 (AID 957);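 also: plate controls were enzyme alone for no effect and no enzyme for full effect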
Alpha-galactosidase (Coffea arabica), sequence (Q42656 whole entry, looked up): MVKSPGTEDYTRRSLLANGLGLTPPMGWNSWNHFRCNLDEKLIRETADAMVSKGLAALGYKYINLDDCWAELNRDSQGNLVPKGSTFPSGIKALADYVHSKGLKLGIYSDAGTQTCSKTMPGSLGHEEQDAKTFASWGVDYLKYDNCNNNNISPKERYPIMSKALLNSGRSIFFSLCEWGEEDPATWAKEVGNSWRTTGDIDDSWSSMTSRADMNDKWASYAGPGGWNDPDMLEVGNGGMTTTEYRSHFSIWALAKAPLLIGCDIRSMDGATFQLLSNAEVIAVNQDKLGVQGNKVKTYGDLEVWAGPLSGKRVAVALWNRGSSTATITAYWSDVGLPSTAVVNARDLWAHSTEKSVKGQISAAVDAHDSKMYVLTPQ
How it was run: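 Quantitative HTS of compounds (0.7 nM to 77 uM) against coffee bean alpha-galactosidase at pH 4.5, measuring 4-methylumbelliferone fluorescence released from 80 uM substrate.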

[15] = biological target: alpha-glucosidase (Oryza sativa, rice) (UniProt Q653V4); assay: Counterscreen for Glucocerebrosidase Inhibitors: qHTS Assay for Rice alpha-Glucosidase at pH 5.0 (AID 997);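 also: 0% = full activity with enzyme and -100% = basal without enzyme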
How it was run: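 Endpoint fluorogenic assay at pH 5.0: compounds (0.7 nM to 77 uM) titrated against 4 nM rice enzyme and 400 uM 4-MU-alpha-glucoside for 20 min at room temperature; NaOH/glycine stop, read ex 365/em 440 nm, Hill-fitted AC50.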

[16] = biological target: Alpha-galactosidase (Coffea arabica) (UniProt Q42656); assay: Counterscreen for Glucocerebrosidase Inhibitors: qHTS Assay for Coffee Bean alpha-Galactosidase at pH 5.9 (AID 998);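 also: plate controls were uninhibited enzyme for no effect and no-enzyme basal signal for full effect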
How it was run: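 In 50 mM citric acid pH 5.9 with 0.005% Tween-20, coffee bean enzyme hydrolyses 80 uM 4-MU alpha-D-galactopyranoside over 20 min at RT. Activity is normalized to controls; AC50 comes from Hill-modelled concentration-response data.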

[17] = qHTS Assay for Lipid Storage Modulators (AID 1519; calls by dose curve); conditions: Drosophila S3 cells, BODIPY lipid droplet/cell ratio, laser cytometry, cells loaded with oleic acid; for activity change, negative = inhibition: at 57.5 µM (top of the series)
How it was run: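 Cells seeded at 5,000 per well were treated with compounds over a concentration series and loaded with oleic acid (400 uM, as added). Lipid droplet fluorescence (488 nm excitation, 500-530 nm channel) was read by laser-scanning cytometry and normalized to 20 uM Triacsin C.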

[18] = biological target: Ubiquitin carboxyl-terminal hydrolase 1 (Homo sapiens) (UniProt O94782); assay: Inhibitors of USP1/UAF1: Pilot qHTS (AID 504865);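 also: rhodamine fluorescence freed from ubiquitin-rhodamine substrate followed over time; top concentration of the series differs between compounds; % is scaled to controls: 0 for no effect and ±100 for the full control effect; nearly all actives have a fitted effect of over 35% in size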
Ubiquitin carboxyl-terminal hydrolase 1 (Homo sapiens), sequence (O94782 whole entry, looked up): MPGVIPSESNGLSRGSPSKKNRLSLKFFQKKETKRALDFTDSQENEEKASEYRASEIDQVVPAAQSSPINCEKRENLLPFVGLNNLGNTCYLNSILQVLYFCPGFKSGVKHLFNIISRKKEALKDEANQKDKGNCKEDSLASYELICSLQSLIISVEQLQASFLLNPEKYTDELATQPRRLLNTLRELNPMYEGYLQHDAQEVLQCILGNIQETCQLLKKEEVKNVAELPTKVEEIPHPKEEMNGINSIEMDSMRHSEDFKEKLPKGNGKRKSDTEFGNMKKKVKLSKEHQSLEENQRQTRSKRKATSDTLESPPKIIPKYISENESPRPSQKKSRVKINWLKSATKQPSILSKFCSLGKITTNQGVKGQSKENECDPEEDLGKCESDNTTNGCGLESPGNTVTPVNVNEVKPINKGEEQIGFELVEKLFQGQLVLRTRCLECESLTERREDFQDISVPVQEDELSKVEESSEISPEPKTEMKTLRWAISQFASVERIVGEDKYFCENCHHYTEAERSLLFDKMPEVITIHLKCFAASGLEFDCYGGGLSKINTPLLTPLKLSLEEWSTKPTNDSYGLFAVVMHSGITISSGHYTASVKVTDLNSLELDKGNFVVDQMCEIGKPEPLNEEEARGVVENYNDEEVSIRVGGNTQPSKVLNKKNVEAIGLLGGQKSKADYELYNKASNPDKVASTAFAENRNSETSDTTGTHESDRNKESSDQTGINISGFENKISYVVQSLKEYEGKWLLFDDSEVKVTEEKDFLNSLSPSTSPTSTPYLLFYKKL
How it was run: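 In 50mM HEPES pH 7.8 containing 0.5mM EDTA, 1mM TCEP, 0.1 mg/ml BSA and 0.01% Tween-20, 1nM USP1/UAF1 is exposed to compound for 15 min, then Ub-Rho (150nM final) is added and fluorescence is read over time.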

[19] = biological target: DNA dC->dU-editing enzyme APOBEC-3G (Homo sapiens) (UniProt Q9HC16); assay: qHTS for inhibitors of Vif-A3G interactions: Validation (AID 588379); also: 0% is about no effect
DNA dC->dU-editing enzyme APOBEC-3G (Homo sapiens), sequence (Q9HC16 whole entry, looked up): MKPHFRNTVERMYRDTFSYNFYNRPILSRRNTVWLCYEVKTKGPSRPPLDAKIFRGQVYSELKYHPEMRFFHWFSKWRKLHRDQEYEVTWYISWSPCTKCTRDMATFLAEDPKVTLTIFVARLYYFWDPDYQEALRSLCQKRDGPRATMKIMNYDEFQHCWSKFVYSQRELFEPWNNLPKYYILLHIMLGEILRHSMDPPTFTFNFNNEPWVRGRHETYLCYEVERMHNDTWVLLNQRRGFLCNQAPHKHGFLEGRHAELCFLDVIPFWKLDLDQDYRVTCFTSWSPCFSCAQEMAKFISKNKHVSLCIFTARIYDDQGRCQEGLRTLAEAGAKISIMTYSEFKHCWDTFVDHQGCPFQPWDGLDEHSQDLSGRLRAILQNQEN
How it was run: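 Yellow fluorescence (Ex 488, Em 500-530) of Vif-coexpressing HeLa A3G-eYFP cells, scanned by Acumen cytometer, reports blocked A3G degradation. Cells plated at 700/well overnight at 37 deg C before compound addition, then a further overnight compound incubation at 37 deg C.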

[20] = Primary qHTS for small molecule stabilizers of the endoplasmic reticulum resident proteome: Secreted ER Calcium Modulated Protein (SERCaMP) assay (AID 1508630); also: % is scaled to controls: 0 for no effect and ±100 for the full control effect
How it was run: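 The SH-SY5Y reporter protocol was run at 3 concentrations up to 38.3 uM (primary) or 11 concentrations (follow-up): 16 h compound, 100 nM thapsigargin for 4 h, then extracellular luciferase luminescence.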

[21] = biological target: Lysosomal acid glucosylceramidase (Homo sapiens) (UniProt P04062); assay: Glucocerebrosidase-p2 (AID 348; in the data active = potency below about 10 µM; also: potency is read from the fitted curve at half-maximal effect); conditions: purified GBA, blue fluorogenic substrate, 40 min
How it was run: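 Normal human glucocerebrosidase (0.2 nM) with blue fluorogenic substrate (80 uM final) in citrate/phosphate pH 5.9 with 10mM sodium taurocholate, 0.01% tween-20; 40 min RT, NaOH/glycine stop; fluorescence Ex 365/Em 440; AC50 from a titration from 0.6 nM upwards.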

[22] = AP1 Signaling Pathway (AID 357; active = well fitted curve in either direction with a large enough effect, not every such curve was filed as active;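 also: ME-180 reporter cells stimulated with EGF at its EC50 level; % is scaled to controls: 0 for no effect and ±100 for the full control effect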)
How it was run: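 Read-out was the 460nm/530nm emission ratio (excitation 405nm) after CCF4 loading for 2.5 hours at room temperature. Cells carried an AP-1-driven beta-lactamase reporter, were stimulated with EC50 EGF plus compound for 5 hours, and AC50 values came from titrations.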

[23] = NFAT Signaling Pathway (AID 444; active = well fitted curve in either direction with a large enough effect, not every such curve was filed as active); conditions: Jurkat NFAT-bla M1, carbachol, beta-lactamase ratio, 5 h; at 7.69 µM (top of the series)
How it was run: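 Jurkat cells carrying an NFAT-driven β-lactamase reporter and co-transfected muscarinic M1 receptor were treated with compound plus carbachol (1 uM final, an EC50 level) for 5 h at 37 °C. CCF4 loading followed for 1 h at RT; 460/530 nm ratio gave %activity.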

[24] = Stat Signaling Pathway (AID 446; active = well fitted curve in either direction with a large enough effect, not every such curve was filed as active)
How it was run: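 Emission at 460 and 530 nm (excitation 405 nm) reports SIE-controlled beta-lactamase in ME-180 cells. Cells received compound with 40 pM IL-6 for 5 hrs at 37 C; data scaled between 300 pM IL-6 and 125 nM JAK-inhibitor controls.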

[25] = measured here: cell count channel max response
[26] = measured here: lipid channel max response

N[C@@]1(C(=O)O)CC[C@H](C(=O)O)C1
-9.77% and 22.3% and -1.79%: max response [17, 25]
-7.89% and 39.1% and -2.3%: max response [17, 26]
inactive: Potency [1] | Potency [2] > 46 µM | Potency [3] > 46 µM | outcome [4] | Potency [5] | outcome [6] | Potency [7] | Potency [8] | outcome [9] | Potency [10] | Potency [11] | outcome [12] | outcome [13] | outcome [14] | outcome [15] | outcome [16] | activity change, negative = inhibition [17] 1.47% and 9.82% and 2.9% | Potency [18] | Potency [19] | Potency [20]

N[C@@H](CCP(=O)(O)O)C(=O)O
-9.13%: max response [17, 26]
-5.2%: max response [17, 25]
inactive: Potency [21] > 11.4 µM | activity change, negative = inhibition [22] 9.69% [at 7.69 µM] | activity change, negative = inhibition [23] 3.73% | activity, negative = inhibition [24] 11.7% [at 7.69 µM] | Potency [3] > 46 µM and > 9.22 µM | outcome [4] | Potency [5] | activity change, negative = inhibition [17] -1.66% | Potency [19] | Potency [20]

Source: PubChem BioAssay (NCATS)
